Assay outcomes deposited in PubChem BioAssay by National Center for Advancing Translational Sciences (NCATS).
Only some compounds are listed: those with a hit (about 4.6% of all), similar ones and a draw of the others.
TRHR enhancer-1 = qHTS for Small Molecule Agonists and Allosteric Enhancers of Human TRH Receptor: Primary Screen for Enhancers. enhancement, % at 2 µM. 360,000 compounds, 0.66% hits. TRHR cells, fluo-8 calcium fluorescence, EC20 TRH enhancement. Thyrotropin-releasing hormone receptor (Homo sapiens), P34981; in the data active means enhancement above about 30%; further: 0% is about no effect
Target sequence (P34981 whole entry, looked up): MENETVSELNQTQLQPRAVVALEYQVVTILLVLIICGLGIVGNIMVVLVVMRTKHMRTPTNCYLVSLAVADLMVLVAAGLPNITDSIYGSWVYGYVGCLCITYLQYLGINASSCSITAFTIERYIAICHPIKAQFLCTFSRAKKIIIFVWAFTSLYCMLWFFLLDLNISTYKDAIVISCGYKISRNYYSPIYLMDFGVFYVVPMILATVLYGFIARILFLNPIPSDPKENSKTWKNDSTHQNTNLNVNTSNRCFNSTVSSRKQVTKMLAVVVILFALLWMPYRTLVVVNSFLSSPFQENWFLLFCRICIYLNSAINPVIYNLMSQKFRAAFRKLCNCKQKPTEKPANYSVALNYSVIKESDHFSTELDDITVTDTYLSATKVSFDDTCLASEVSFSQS
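TRHR-expressing cells loaded with fluo-8 calcium dye were read kinetically (ex 480/em 530) during compound addition, then stimulated with an EC20 of TRH (10 nM final). Enhancement of the Gq-mediated intracellular calcium response was scored.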
D1 ag = Allosteric Agonists of the Human D1 Dopamine Receptor: qHTS | HEK293 T-REx D1 cells, calcium flux, agonist mode | 360,000 compounds, 1% hits | activation, % at 2 µM; further: 0% is about no effect
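Agonism was scored from calcium flux recorded over 180 s (1 read/s) after pintool compound addition, following a 10-cycle baseline. Cells were inducible force-coupled HEK293 TREx D1, plated overnight at 30 C and loaded with no-wash calcium dye.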
D1 antagonist = Antagonist of Human D 1 Dopamine Receptor: qHTS | 360,000 compounds, 3.2% hits | activity change, negative = inhibition, % at 10 µM | HEK293 TREx D1 cells, calcium flux, dopamine EC80; hits give low values | D(1A) dopamine receptor (Homo sapiens), P21728 | AID 504652, 2011; in the data active means activity change below about -30%; further: on the % scale 0 is the no-effect control and ±100 the full control effect
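Calcium flux readout: force-coupled, inducible Hek293 Trex D1 line, cells induced overnight at 30 C with tetracycline, dye-loaded 30–90 min at RT. Antagonism scored against EC80 dopamine challenge given 180 s after compound.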
TRHR agonist-1 = qHTS for Small Molecule Agonists and Allosteric Enhancers of Human TRH Receptor: Primary Screen for Agonists; TRHR cells, calcium flux fluo-8, FDSS agonist mode; Thyrotropin-releasing hormone receptor (Homo sapiens), P34981; activation, % at 2 µM; 360,000 compounds, 0.18% hits; AID 493084, 2011; further: 0% is about no effect
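In this calcium-flux screen, cells bearing human TRHR are dye-loaded with fluo-8, baselined for 10 cycles, then exposed to library compounds; positive kinetic calcium responses during the agonist phase mark hits, with TRH as control.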
D1 PAM = Potentiators of Human D1 Dopamine Receptor: qHTS. D(1A) dopamine receptor (Homo sapiens), P21728. HEK293 TREx D1 cells, calcium flux, dopamine EC20 potentiation. potentiation, % at 10 µM. 360,000 compounds, 0.036% hits. AID 504651, 2011; in the data active means potentiation above about 30%; further: 0% is about no effect
TRHR enhancer-2 = qHTS for Small Molecule Agonists and Allosteric Enhancers of Human TRH Receptor: Confirmation Screen for Enhancers; activity change, negative = inhibition, % at 46.1 µM; 970 tested, under 10 active; TRH receptor cell assay, enhancer confirmation qHTS; shares compounds with TRHR enhancer-1; active means well fitted curve in the direction sought with a large enough effect; inconclusive means small, poorly fitted or top-dose-only effect, or another doubt; inactive means no such curve, though single readings can be large; an effect the other way counts as inactive or inconclusive;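 further: compound effect scored on response to added TRH at EC20 of 10 nM; 0% is about no effect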
TRHR agonist-2 = qHTS for Small Molecule Agonists and Allosteric Enhancers of Human TRH Receptor: Confirmation Screen for Agonists; shares compounds with TRHR enhancer-1; TRHR-expressing cells, agonist activation read-out; Potency, µM (doses to about 46.1 µM), for the others: top-dose activation, hits mostly activators; 970 compounds, 8% hits; AID 493078, 2011; active means well fitted curve in the direction sought with a large enough effect; inconclusive means small, poorly fitted or top-dose-only effect, or another doubt; inactive means no such curve, though single readings can be large; an effect the other way counts as inactive or inconclusive; further: potency means the concentration at half of the fitted maximal effect; 0% is about no effect; nearly all actives have a fitted effect of over 75% in size
* = called active by the depositor; u = inconclusive; x = no result given. Unless noted, no stated cut-off is given here; in the data, active means activation above about 30%; inactive means the rest.

SMILES | TRHR enhancer-1 | D1 ag | D1 antagonist | TRHR agonist-1 | D1 PAM | TRHR enhancer-2 | TRHR agonist-2
O=C(Nc1nnc(SCc2ccc(F)cc2)s1)C1=COCCO1 | 42.7* | 0.5 | -4.9 | 1.1 | -5.4 | -2.5 | 2.4%
CCOC(=O)c1ccc(NC(=S)N2CCCC(C)C2)cc1 (stereo unspecified) | 4.5 | 0.2 | x | -0.3 | -4.5 | x | x
Cc1ccccc1C(=O)NC1(C(F)(F)F)N=C(c2ccccc2)N(C2CCCCC2)C1=O (stereo unspecified) | -1.5 | 0.4 | 6.6 | -2.4 | -2.2 | x | x
CN(C[C@H](Cc1ccccc1)N(CCN(CCc1ccccc1)N=O)N=O)N=O | 42.8* | -4.7 | 18.8 | 0.2 | -4.2 | -4.5 | 3.1%
Cc1cccc(C)c1NC(=S)N1CCC(c2ccccc2)C1 (stereo unspecified) | 48.6* | 1.1 | 7.1 | 0.5 | -0.6 | -15.1 | 0.5%
O=C(Cn1nc2c(cc1=O)CCCC2)NCc1ccccc1Cl | -2.4 | -0.3 | -22.8 | 0.1 | 0.8 | x | x
CCOc1ccc(C(c2c(O)cc(C)n(Cc3ccco3)c2=O)N2CCCCC2)cc1 (stereo unspecified) | 4.3 | 3.8 | -6.3 | 0.4 | -2.0 | x | x
COc1cc(NC(=O)CSc2nc(C)c(C(=O)Nc3ccccc3)c(-c3ccc(OC)c(OC)c3)c2C#N)c(OC)cc1Cl | 7.3 | 6.9 | 4.8 | 0.7 | 1.7 | x | x
COc1ccccc1/C=C1\C(=O)Nc2ccccc21 | 41.4* | 1.1 | 1.7 | 0.5 | -3.6 | -8.8 | -0.6%
O=C(Nc1nc2c(s1)CN(Cc1ccccc1)CC2)C1CCC1 | -2.2 | 4.7 | -18.7 | 0.1 | -0.8 | x | x
Cc1ccc2c(=O)c(C(=O)c3ccc(Cl)cc3)cn(CC(=O)Nc3ccc4c(c3)OCCO4)c2n1 | -11.9 | 5.9 | -2.0 | 1.4 | 2.5 | x | x
CN(C(=O)c1cc2c(s1)-c1ccc(Cl)cc1SC2)c1cccc(C(F)(F)F)c1 | 2.6 | 7.0 | 5.1 | 0.4 | -2.1 | x | x
CCOc1cccc2sc(N(Cc3cccnc3)C(=O)C3CCCCC3)nc12 | 11.9 | 2.5 | x | -0.2 | 3.6 | x | x
COc1ccc(C(=O)NC2CC2)cc1OC1CCN(C(C)CSC)CC1 (stereo unspecified) | 2.1 | 2.7 | -22.3 | 26.4 | -13.2 | -5.3 | 5.5%
C=CCn1c(C)cc(-c2csc(NC(=O)C3=COCCO3)n2)c1C | 58.5* | 2.4 | 18.9 | 0.3 | -8.0 | -8.8 | -0.5%
N#CC1=C(N)Oc2cc(O)c(Cl)cc2C1c1cccnc1 (stereo unspecified) | -1.1 | 59.7* | 6.8 | 64.5* | 1.7 | 5.3 | u
CCOc1ccc(S(=O)(=O)N2CCN(c3ccc(OC)cc3)CC2)c2cccnc12 | 43.7* | 2.5 | -0.9 | -1.9 | -6.2 | 0.3 | 1.4%
CN(C)c1ccc(/C=N/NC(=O)Cn2nnc3ccccc32)cc1 | 2.2 | 0.6 | 7.3 | 29.1 | 0.5 | u | 1.1%
CCc1ccc(NS(=O)(=O)c2ccc3[nH]cc(C(=O)NCCCOC(C)C)c(=O)c3c2)cc1 | -4.4 | 6.0 | -10.5 | 1.2 | 0.6 | x | x
COc1ccc(CNC(=O)Cc2ccc(NC(=O)N3CCCCc4ccccc43)cc2)cc1 | 6.3 | 8.9 | 1.4 | 0.4 | -4.2 | x | x
N#CC1=C2SCN(C3CCCCC3)CN2C(=O)CC1c1ccc(F)cc1 (stereo unspecified) | -0.3 | 5.1 | -13.7 | 0.6 | 0.6 | x | x
C=CCn1c(=O)n(C(=O)OCC)c2cc(Br)ccc21 | 66.0* | 0.4 | -2.3 | 0.9 | 9.2 | -7.4 | 0.7%
CCCCn1nnnc1SCC(=O)Nc1ccc(N(C)C)cc1 | 53.7* | 0.8 | 14.8 | 0.1 | -4.0 | -2.3 | 1.3%
